# The sample as a whole holds a higher share of hits than the screen did.
# 12-LOX inh: inhibitors of human 12S-lipoxygenase ALOX12. Potency, µM (doses to about 108 µM), for inactives: top-dose activity change, negative = inhibition, most hits filed as inhibitors. AID 1671190. actives 1.1% (n = 580,000). purified 12hLO, xylenol orange hydroperoxide absorbance; further: potency means the concentration at half of the fitted maximal effect
# Target sequence (P18054 whole entry, looked up): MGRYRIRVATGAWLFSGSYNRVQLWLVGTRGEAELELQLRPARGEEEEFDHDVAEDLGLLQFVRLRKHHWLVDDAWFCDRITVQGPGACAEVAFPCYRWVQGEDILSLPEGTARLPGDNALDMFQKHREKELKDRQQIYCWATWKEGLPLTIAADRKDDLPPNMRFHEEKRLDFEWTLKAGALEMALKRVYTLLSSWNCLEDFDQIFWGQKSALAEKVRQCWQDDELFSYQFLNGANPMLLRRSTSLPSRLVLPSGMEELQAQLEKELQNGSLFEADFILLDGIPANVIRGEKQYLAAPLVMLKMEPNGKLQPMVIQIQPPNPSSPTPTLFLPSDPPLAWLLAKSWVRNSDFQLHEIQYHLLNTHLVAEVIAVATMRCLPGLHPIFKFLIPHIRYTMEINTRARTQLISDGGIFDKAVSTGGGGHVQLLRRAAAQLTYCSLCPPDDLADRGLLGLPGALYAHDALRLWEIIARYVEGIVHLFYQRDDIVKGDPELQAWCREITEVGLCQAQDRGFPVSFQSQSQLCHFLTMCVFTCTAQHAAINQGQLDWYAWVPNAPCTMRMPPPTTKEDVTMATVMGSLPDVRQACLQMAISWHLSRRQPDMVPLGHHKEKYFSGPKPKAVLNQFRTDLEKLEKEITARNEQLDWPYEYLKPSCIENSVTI
#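 Purified human 12hLO at 150 nM in 25 mM Hepes, 0.01% Triton X-100, pH 7.0, preincubated 15 min at room temperature with compound. Reaction started with 40 uM arachidonic acid, 30 min at room temperature. Hydroperoxide measured by Fe-xylenol orange, 573/405 nm absorbance ratio.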
# DT40 TDP1 CPT: growth inhibition of DT40 Tdp1-/-;hTDP1 cells with camptothecin (screen for TDP1 inhibitors); actives 12% (n = 420,000); Potency, µM (top dose mostly 46.2 µM), for inactives: top-dose activity change, negative = growth inhibition, actives largely listed as inhibitors; chicken DT40 Tdp1-/-;hTDP1 cells + 20 nM CPT, ATP luminescence, 48 h; AID 686979; further: potency means the concentration at half of the fitted maximal effect; nearly all actives have a fitted effect of over 55% in size
#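 Chicken DT40 Tdp1-/- cells stably complemented with human TDP1 were seeded at 400 cells/well in medium containing 20 nM camptothecin, exposed to pin-transferred compounds, and grown at 37 °C for at least 48 hr. Viability was read as ATP luminescence.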
# TDP1 cell noCPT: qHTS for Inhibitors of human tyrosyl-DNA phosphodiesterase 1 (TDP1): qHTS in cells in absence of CPT; DT40 Tdp1-/- hTDP1 cells, no CPT, ATP luminescence, 48 h; Potency, µM (top dose mostly 46.2 µM), without a hit: at the top dose activity change, negative = growth inhibition, actives largely listed as inhibitors; actives 15% (n = 420,000); AID 686978, 2013; further: potency means the concentration at half of the fitted maximal effect; nearly all actives have a fitted effect of over 55% in size
#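 Compound effects on proliferation are scored in DT40 Tdp1-/-;hTDP1 cells in the absence of CPT. ATP levels (CellTiter-Glo luminescence) are recorded after a ≥48 hr, 37 °C incubation.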
# IL-1B inflam inh: inhibitors of inflammasome signaling (IL-1 beta secretion); THP-1 LPS/ATP IL-1B secretion, AlphaLISA, 16 h; active compounds read low; activity change, % at 57.5 µM; actives 4.7% (n = 360,000); AID 743279; in the data active means activity change below about -50%; inconclusive means mostly about -30% to -49%
#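 THP-1 cells pretreated 1 hr with compounds (up to 57.5 uM final), then stimulated with LPS (250 ng/mL final) plus ATP (1.25 mM final); secreted IL-1B measured by AlphaLISA after 16 hr, decreased signal indicating inhibition.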
# HT1080-NT tox: kills 2HG-producing HT-1080-NT fibrosarcoma cells; HT-1080-NT fibrosarcoma viability, CellTiter-Glo ATP luminescence, 48 h; Potency, µM (titrated, usually from 46.1 µM), for the others: at the top dose activity, negative = less viability, most hits filed as cytotoxic; actives 1.6% (n = 360,000);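 further: NT is the 2HG producing partner of a matched IDH1 knockdown line; potency means the concentration at half of the fitted maximal effect; 0% = DMSO-treated cells and -100% = media-only wells without cells; nearly all actives have a fitted effect of over 55% in size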
#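 Viability of the 2HG-overproducing fibrosarcoma line after 48 hours of compound exposure at 37 degrees C was determined by luminescence with CellTiter-Glo, and concentration-effect curves were then fitted and categorized.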
# HT1080 IDH1KD tx: kills HT-1080 cells with IDH1 knockdown | HT-1080 IDH1 knockdown viability, ATP luminescence, 48 h | Potency, µM (titrated, usually from 46.1 µM), inactives show top-dose activity, negative = toxicity, usual class: cytotoxic | actives 2% (n = 360,000) | AID 686971;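 further: potency means the concentration at half of the fitted maximal effect; 0% = DMSO wells and -100% = cell-free medium wells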
#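 In this qHTS, HT-1080 cells depleted of IDH1 are exposed for 48 h at 37 °C to compound titrations. Toxicity is scored from CellTiter-Glo luminescence, with DMSO as full viability and medium alone as none.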
# An asterisk follows results filed as active; ? = inconclusive; . = no result shown; ! = not confirmed by another sample; [ ] = another dose, or the depositor's remark. Unless noted, the call rests on the fitted dose curve; in most records, active means well fitted curve in the direction sought with a large enough effect; inconclusive means small, poorly fitted or top-dose-only effect, or another doubt; inactive means no such curve, though single readings can be large; an effect the other way counts as inactive or inconclusive. Unless noted, on the % scale 0 is the no-effect control and ±100 the full control effect.
SMILES,12-LOX inh,DT40 TDP1 CPT,TDP1 cell noCPT,IL-1B inflam inh,HT1080-NT tox,HT1080 IDH1KD tx
COc1cc(CC2CC(c3ccc(Cl)cc3)=NO2)cc2c1OCO2 (configuration not stated),19.1%,.,.,.,.,.
Cc1cc(C)c2cc(CN(CCN(C)C)C(=O)Nc3ccccc3Cl)c(=O)[nH]c2c1,-2.5%,?,14.6µM*,-23.9,-0.4%,-8.5%
CC(=O)c1c(C(C)=O)c(C)n(Cc2ccc(Cl)cc2)c1C,0.0%,16.4µM*,18.4µM*,-10.2,-16.1%,?
COc1ccc(CN(CCc2ccccc2)Cc2ccccc2)cc1OC,?,?,?,29.6,-13.3%,-17.3%
Cn1cc(CCC(=O)N2CCCC(C(=O)c3cccc4ccccc34)C2)cn1 (configuration not stated),1.8%,?,?,-9.1,-7.0%,-0.1%
COc1ccc(-c2nc3ccc(C)cn3c2Cc2ccc(C)cc2)cc1OC,?,23.1µM*,14.6µM*,-18.7,-21.5%,-27.4%
O=C(c1cccc2[nH]ccc12)N1CC(Oc2ccc(-c3nc(-c4ccccc4)no3)cc2)C1,22.0%,.,.,.,.,.
COc1ccc(OC)c(NC(=O)C2CCCN(S(=O)(=O)c3c(C)noc3C)C2)c1 (configuration not stated),-11.2%,-21.7%,?,16.2,2.2%,1.9%
N#Cc1c(N)[nH]c(=S)c(C#N)c1-c1ccccc1,?,20.6µM*,?,-7.9,?,?
COc1ccc(C(=O)CC(Nc2ccc([N+](=O)[O-])cc2)c2ccc(Cl)cc2)cc1 (configuration not stated),20.6%,?,18.4µM*,-52.7*,?,10µM*
COc1ccc(C(=O)Nc2nc(-c3ccc([N+](=O)[O-])cc3)c(-c3ccccc3)s2)cc1,57.5%,8.2µM*,7.31µM*,?,3.6%,-1.0%
O=C1c2c(nc(CNCc3cccc(Cl)c3)n2Cc2ccccc2)NCCN1CC1CC1,104.4%,.,.,.,.,.
Cc1nn(-c2ccc(F)cc2)c(C)c1CNC(=O)c1ccc(-n2cc(NC(=O)c3ccoc3)cn2)cc1,-1.2%,-15.1%[9.04 µM],11.6µM*,.,.,.
CCOC(=O)[C@H]1[C@H]2COc3ccc(Br)cc3[C@@H]2N2C(=O)N(c3ccc(F)cc3)C(=O)[C@@]12C,-6.9%,18.4µM*,?,30.2,-9.7%,-3.4%
COc1nc2ccccc2nc1N1CCC(C(=O)Nc2ccc(Oc3ccccc3)cc2)CC1,-2.3%,.,.,.,.,.
COc1ccccc1C(OC(=O)c1cccs1)C(=O)NCc1ccco1 (configuration not stated),-18.7%,18.4µM*,?,-5.7,6.9%,11.2%
O=C1NCCCCCCN(Cc2cccc(F)c2)[C@H]2CCC[C@@H]12,118.7%,.,.,.,.,.
CC1=C(C(=O)N2CCCC(C(=O)c3cccc4ccccc34)C2)OCCO1 (configuration not stated),14.7%,?,16.4µM*,?,-4.4%,-9.9%
Cc1cccc(CN2CCN(c3nc4c(c(=O)[nH]c(=O)n4C)n3Cc3cccc(C)c3)CC2)c1,-4.9%,.,.,.,.,.
Clc1ccc(-n2ncc3c(NCC4CCCO4)ncnc32)cc1 (configuration not stated),23.0%[57.4 µM],16.4µM*,16.4µM*,-13.8,?,?
Cc1csc(C)[n+]1CC(=O)c1ccccc1,-2.9%,1.1%,-5.3%,18.4,-5.9%,-12.7%
O=C(Nc1ccc(F)c(Cl)c1)c1cc2n(n1)CC(c1ccc3c(c1)OCO3)OC2 (configuration not stated),26.0%,.,.,.,.,.
NC(=S)N=Nc1c(O)[nH]c2c(Br)cc(Br)cc12,-11.3%,?,20.6µM*,63.1,-2.4%,-0.4%
NC(=O)c1nsc(C(=O)N(Cc2ccco2)C(C(=O)NCc2ccccc2)c2ccc(O)cc2)c1N (configuration not stated),?,?,11.6µM*,-3.6,-20.6%,-28.0%
COc1ccc(N2CCN(C(c3cccs3)C(C)NC(=O)c3ccco3)CC2)cc1 (configuration not stated),-7.1%,?,?,-19.0,-4.1%,-24.1%
SMILES,12-LOX inh,DT40 TDP1 CPT,TDP1 cell noCPT,IL-1B inflam inh,HT1080-NT tox,HT1080 IDH1KD tx
Cc1ccc(S(=O)(=O)N(C)c2ccc(C(=O)Nc3ccc(C)cn3)cc2)cc1,-6.7%,?,?,?,-26.7%,-20.8%
CCOc1ccc(NC(=O)c2ccc(S(=O)(=O)N(C)C)cc2)cc1,-17.5%,-23.0%,-20.7%,0.9,3.7%,-3.3%
Cc1cc(-c2ccc(S(=O)(=O)Nc3cccc(Cl)c3C)cc2)on1,-29.4%,6.51µM*,6.51µM*,.,.,.
CC1(C(=O)NCc2ccccc2)Cc2c(-c3ccccc3)ccnc2O1 (configuration not stated),-1.1%,?,4.11µM*,0.0,?,?
COC(=O)c1ccc(NC(=O)CSc2ccc(-c3cccs3)nn2)cc1,-5.6%,-17.5%,-15.4%,.,.,.
S=C(NCCc1ccc(Cl)cc1)NC1CCCCC1,39.8µM*,?,?,-94.1*,-24.1%,?
CSCc1ccc(C(=O)NCCc2nc(-c3ccccn3)no2)o1,-18.8%,.,.,.,.,.
COc1ccc(S(=O)(=O)N2CCCc3ccccc32)cc1[N+](=O)[O-],2.4%,-23.1%,-9.7%,38.5,8.2µM*,8.2µM*
C=C1C(=O)O[C@@H]2C3OC3(C)CC/C=C(\C)CC[C@@H]12 (some centres not stated),.,10.6µM*,10.6µM*,.,.,.
CCOCCn1c(=NC(=O)c2ccc(S(=O)(=O)N3CCOCC3)cc2)sc2cc(S(N)(=O)=O)ccc21,3.9%,?,?,43.0,-0.3%,-10.8%
CCOC(=O)c1ccc(NC(=O)CC2OCCN(CC)C2=O)cc1 (configuration not stated),-46.4%,18.4µM*,13µM*,2.7,-5.2%,8.8%
CCOc1ccccc1N,-5.2%,5.0%,1.4%,31.0,?,4.8%
COC(=O)c1cn(CCOc2ccc(C)cc2)c2ccccc12,0.0%,?,?,18.5,0.9%,-12.1%
Cc1cccc(C)c1-n1ncc(C(=O)NCCN2CCN(C)CC2)c1C1CCN(C(=O)OC(C)(C)C)CC1,-15.3%,?,?,.,.,.
CC(C)(C)C(=O)N1CCC(c2nn(-c3ccc(Cl)cc3)c(=O)[nH]2)CC1,2.8%,.,.,.,.,.
CCc1nc2ccc(C(=O)N(C)Cc3ccccc3)cn2c1N(CC)Cc1cccc(Br)c1,4.7%,?,?,?,?,?
CCN(CC)C(=O)CSc1nc(C)cc(C)c1C#N,2.4%,3.7%,?,9.3,20.9%,16.0%
Cc1oc2cc3c(C(=O)N4CCCCC4)c(C)oc3cc2c1C(=O)N1CCCCC1,-0.4%,?,18.4µM*,20.9,7.1%,3.3%
O=C(NCCC1CCCC1)C1CC1,-14.8%,.,.,.,.,.
O=C(C[C@H]1C/C=C\CC[C@H](Cc2ccc(F)cc2)C(=O)OC[C@H]2CCCN2C1=O)N[C@@H](CO)Cc1ccccc1,-2.2%,?,14.6µM*,1.6,-6.0%,-4.0%
CCc1ccc(NC(=O)N2CCN(c3ccc(F)cc3)CC2)cc1,-2.3%,?,25.9µM*,-20.5,-3.7%,0.6%
CCN(CC)C(=O)C1=C(C)N(Cc2ccc(OC)cc2)C(=O)C(CC(=O)NCc2cccc3ccccc23)C1 (configuration not stated),-28.8%,?,23.1µM*,-3.1,-11.2%,-1.8%

# Screening data as filed in PubChem BioAssay.
